According to PubChem BioAssay (NCI):
About 83,000 compounds went through this panel and 20% of them were active in at least one assay; those are over-represented in the sample as a whole.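 For each line, cells grew in 96-well plates with the test compound present at a single concentration for 48 hours.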 Active and inactive are the calls of the source. How the source made its calls: active means growth percent below 10; inactive means the rest.

test system: MDA-MB-231 breast; assay: NCI-60 one-dose screen, 48 h (100 = growth as untreated, 0 = no growth, -100 = all killed); details: 10 µM unless noted

SMILES | growth
COc1ccc(C2CC(c3ccc(OC)c(OC)c3)=NN2C(=O)c2cc(OC)c(OC)c(OC)c2)c(OC)c1 (centres undefined) | 90.3% (inactive)
CCOC(=O)c1c2c(c(C)n1Cc1ccc(OC)cc1)-c1nc(N)ncc1CC2 | 97.2% (inactive)
O=C1N(C2CCCCC2)C(=O)N1C1CCCCC1 | 64.3% (inactive)
O=c1ccn(C2OC(CO)C(O)C2F)c(=O)[nH]1 (centres undefined) | 117% (inactive)
CCCn1cnc2c1c(=O)n(CCCCC(C)=O)c(=O)n2C | 104% (inactive)
CCCCc1nc(Cl)c(CO)n1Cc1ccc(-c2ccccc2-c2nn[nH]n2)cc1 | 99.1% (inactive)
COc1ccc(C2CC(c3cccc(Nc4ccnc5cc(Cl)ccc45)c3)=NN2C=O)cc1 (centres undefined) | 24.3% (inactive)
O=c1c(O)cccn1CCCNCCCN(CCCn1cccc(O)c1=O)CCCn1cccc(O)c1=O | 96% (inactive)
COc1ccc2nc(-c3ccc(-n4cncc4-c4ccc(OC)c(N)c4)cc3)sc2c1 | 104% (inactive)
Cc1cc(NC(=O)Nc2cc(Cl)ccc2C)no1 | 100% (inactive)
O=C1NCN(c2ccccc2)C12CCN(CCCC(c1ccc(F)cc1)c1ccc(F)cc1)CC2 | 78% (inactive)
CCC(O)C(C)(C)C (centres undefined) | 117% (inactive)
COc1ncc(-c2ccc3nccc(C#CCN4CCN(S(C)(=O)=O)CC4)c3c2)cc1NS(=O)(=O)c1ccc(F)cc1F | 10.5% (inactive)
O=C(Nc1ccc(Cl)cc1)c1cc2c(cc1O)[nH]c1ccccc12 | 36.1% (inactive)
O=C1c2ccccc2C(=O)c2c1cccc2-n1nnc2ccccc21 | 125% (inactive)
Cc1nn(-c2ccccc2)c2c1oc(=O)c1cc(Cl)ccc12 | 94% (inactive)
CCC1=C(c2ccc(OC)cc2)C(C)(C)Oc2c1ccc(O)c2CN1CCCC1 | 24.2% (inactive)
O=C(NCCc1ccccc1)C1CCC(=O)N1Cc1ccc(Br)cc1 (centres undefined) | 114% (inactive)
N#Cc1ccc(NC(=O)Nc2ccc(Oc3ccc(NC(=O)Nc4ccc(C#N)cc4)cc3)cc2)cc1 | 53.5% (inactive)

SMILES | growth
COc1ccc2c(c1)C(=O)c1c-2c(OCCN(C)C)nc2cc(OC)ccc12 | 1.22% (active)
O=C(Nc1cccc([N+](=O)[O-])c1)c1cccc(C(=O)Nc2cccc([N+](=O)[O-])c2)c1 | 83.1% (inactive)
CCCCCCCCCCCCCCCCCC1=NC(C)(C)CN1CCO | -61.7% (active)
COc1ccc(OC)c(NC(=O)c2cc3oc4ccccc4c3cc2O)c1 | 100% (inactive)
CN1C(=O)/C(=C/c2nc(-c3cccc(F)c3)n3ccccc23)c2ccccc21 | 61.3% (inactive)
O=C(CN1CCCCC1)Sc1nnc2sc3ccccc3n12 | 97.4% (inactive)
C[C@]12CC[C@@H]3c4ccc(O)c([N+](=O)[O-])c4CC[C@H]3[C@@H]1CC[C@@H]2NS(=O)(=O)c1cccc(Br)c1 | 26.7% (inactive)
Cc1ccsc1/C=C/C1=NCCCN1C | 99.3% (inactive)
CCCCCCCCCCSc1ncnc2nc[nH]c12 | 75.3% (inactive)
C[n+]1c2ccccc2c(NC2CCNCC2)c2[nH]c3ccccc3c21 | 17.1% (inactive)
COc1cccc2c1O/C(=C\c1c([N+](=O)[O-])ncn1C)C2=O | 119% (inactive)
CC[C@@H]1OC(=O)[C@H](C)[C@@H](O[C@H]2C[C@@](C)(OC)[C@@H](O)[C@H](C)O2)[C@H](C)[C@@H](O[C@@H]2O[C@H](C)C[C@H](N(C)C)[C@H]2O)[C@](C)(O)C[C@@H](C)[C@@H]2N[C@@H](COCCOC)O[C@H]([C@H]2C)[C@]1(C)O | 94.6% (inactive)
O=C1C[C@@H]2/C(=C(O)\C=C\c3ccccc3)C(=O)C=C[C@@H]2O1 | -45.7% (active)
Cc1cc2c(cc1[N+](=O)[O-])NC(CNC(C)C)CC2 (centres undefined) | 107% (inactive)
CCCCN(CCCC)CCCOC(=O)c1ccc(N)cc1 | 86.8% (inactive)
C=C(C[C@](O)(C(=O)/C=C/c1ccc(Cl)cc1)C(=O)OC)c1ccccc1 | 71% (inactive)
CCN1C[C@@H](C)n2c(c(O)c3c(=O)n(Cc4ccc(F)c(Cl)c4)nc(C(=O)NC)c32)C1=O | 50.7% (inactive)
Cc1nnc(Nc2ccc(NC(=O)Nc3ccc(Cl)cc3)cc2)c2ccccc12 | 23.1% (inactive)

test system: RXF 393 renal; assay: as above; details: 10 µM unless noted

SMILES | growth
COc1ccc(C2CC(c3ccc(OC)c(OC)c3)=NN2C(=O)c2cc(OC)c(OC)c(OC)c2)c(OC)c1 (centres undefined) | 48.6% (inactive)
CCOC(=O)c1c2c(c(C)n1Cc1ccc(OC)cc1)-c1nc(N)ncc1CC2 | 116% (inactive)
O=C1N(C2CCCCC2)C(=O)N1C1CCCCC1 | 43.2% (inactive)
O=c1ccn(C2OC(CO)C(O)C2F)c(=O)[nH]1 (centres undefined) | 132% (inactive)
CCCn1cnc2c1c(=O)n(CCCCC(C)=O)c(=O)n2C | 103% (inactive)
CCCCc1nc(Cl)c(CO)n1Cc1ccc(-c2ccccc2-c2nn[nH]n2)cc1 | 105% (inactive)
COc1ccc(C2CC(c3cccc(Nc4ccnc5cc(Cl)ccc45)c3)=NN2C=O)cc1 (centres undefined) | -5.62% (active)
O=c1c(O)cccn1CCCNCCCN(CCCn1cccc(O)c1=O)CCCn1cccc(O)c1=O | 121% (inactive)
COc1ccc2nc(-c3ccc(-n4cncc4-c4ccc(OC)c(N)c4)cc3)sc2c1 | 113% (inactive)
Cc1cc(NC(=O)Nc2cc(Cl)ccc2C)no1 | 126% (inactive)
O=C1NCN(c2ccccc2)C12CCN(CCCC(c1ccc(F)cc1)c1ccc(F)cc1)CC2 | 39.9% (inactive)
CCC(O)C(C)(C)C (centres undefined) | 111% (inactive)
COc1ncc(-c2ccc3nccc(C#CCN4CCN(S(C)(=O)=O)CC4)c3c2)cc1NS(=O)(=O)c1ccc(F)cc1F | -23.5% (active)
O=C(Nc1ccc(Cl)cc1)c1cc2c(cc1O)[nH]c1ccccc12 | 1.97% (active)
O=C1c2ccccc2C(=O)c2c1cccc2-n1nnc2ccccc21 | 111% (inactive)
Cc1nn(-c2ccccc2)c2c1oc(=O)c1cc(Cl)ccc12 | 116% (inactive)
CCC1=C(c2ccc(OC)cc2)C(C)(C)Oc2c1ccc(O)c2CN1CCCC1 | 14.9% (inactive)
O=C(NCCc1ccccc1)C1CCC(=O)N1Cc1ccc(Br)cc1 (centres undefined) | 106% (inactive)
N#Cc1ccc(NC(=O)Nc2ccc(Oc3ccc(NC(=O)Nc4ccc(C#N)cc4)cc3)cc2)cc1 | 83.2% (inactive)

SMILES | growth
COc1ccc2c(c1)C(=O)c1c-2c(OCCN(C)C)nc2cc(OC)ccc12 | -8.64% (active)
O=C(Nc1cccc([N+](=O)[O-])c1)c1cccc(C(=O)Nc2cccc([N+](=O)[O-])c2)c1 | 29.4% (inactive)
CCCCCCCCCCCCCCCCCC1=NC(C)(C)CN1CCO | -47.3% (active)
COc1ccc(OC)c(NC(=O)c2cc3oc4ccccc4c3cc2O)c1 | 143% (inactive)
CN1C(=O)/C(=C/c2nc(-c3cccc(F)c3)n3ccccc23)c2ccccc21 | 66.2% (inactive)
O=C(CN1CCCCC1)Sc1nnc2sc3ccccc3n12 | 108% (inactive)
C[C@]12CC[C@@H]3c4ccc(O)c([N+](=O)[O-])c4CC[C@H]3[C@@H]1CC[C@@H]2NS(=O)(=O)c1cccc(Br)c1 | 10.4% (inactive)
Cc1ccsc1/C=C/C1=NCCCN1C | 113% (inactive)
CCCCCCCCCCSc1ncnc2nc[nH]c12 | 89.5% (inactive)
C[n+]1c2ccccc2c(NC2CCNCC2)c2[nH]c3ccccc3c21 | -13.7% (active)
COc1cccc2c1O/C(=C\c1c([N+](=O)[O-])ncn1C)C2=O | 113% (inactive)
CC[C@@H]1OC(=O)[C@H](C)[C@@H](O[C@H]2C[C@@](C)(OC)[C@@H](O)[C@H](C)O2)[C@H](C)[C@@H](O[C@@H]2O[C@H](C)C[C@H](N(C)C)[C@H]2O)[C@](C)(O)C[C@@H](C)[C@@H]2N[C@@H](COCCOC)O[C@H]([C@H]2C)[C@]1(C)O | 116% (inactive)
O=C1C[C@@H]2/C(=C(O)\C=C\c3ccccc3)C(=O)C=C[C@@H]2O1 | -92.9% (active)
Cc1cc2c(cc1[N+](=O)[O-])NC(CNC(C)C)CC2 (centres undefined) | 117% (inactive)
CCCCN(CCCC)CCCOC(=O)c1ccc(N)cc1 | 92.1% (inactive)
C=C(C[C@](O)(C(=O)/C=C/c1ccc(Cl)cc1)C(=O)OC)c1ccccc1 | 52.5% (inactive)
CCN1C[C@@H](C)n2c(c(O)c3c(=O)n(Cc4ccc(F)c(Cl)c4)nc(C(=O)NC)c32)C1=O | 2.79% (active)
Cc1nnc(Nc2ccc(NC(=O)Nc3ccc(Cl)cc3)cc2)c2ccccc12 | -39.7% (active)
